“And” between values parts separate entries of the source, which are not always exact repeats. Equal entries are not always repeated.
Key:
Details in all cases: concentration: 10 µM; 24 h
HCC1569 [1] = experiment: cell number relative to DMSO (% of DMSO); higher = more cells (less growth inhibition / toxicity)
In short: (§1)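 Treatment: HCC1569 and TDF cells, 800 per well in 384-well plates with RPMI and 10% FBS, were given compounds at 10 µM for 24 h at 37 °C, in triplicate. Readout: after 3.7% formaldehyde fixation, cells were stained with a rabbit anti-H1.0 antibody, an AlexaFluor 647 secondary and DAPI. Reported values are H1.0 nuclear intensity or cell number as percent of the plate control, taken as the median of replicates, with positional smoothing for HCC1569.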

TDF [2] = experiment: as above
In short: as §1

TDF [3] = experiment: H1.0 immunofluorescence intensity relative to DMSO (% of DMSO); higher = stronger H1.0 induction, active = 120 or more
In short: as §1

HCC1569 [4] = experiment: H1.0 immunofluorescence intensity relative to DMSO (% of DMSO); higher = stronger H1.0 induction, active = 140 or more
In short: as §1
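Throughout, for H1.0 immunofluorescence intensity relative to DMSO: TDF is a line of transformed human dermal fibroblasts of mesenchymal origin.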
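Throughout, for cell number relative to DMSO: TDF denotes transformed human dermal fibroblasts of mesenchymal origin.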

O=S(=O)(NCCNCC=Cc1ccc(Br)cc1)c1cccc2cnccc12 was tested, and the cell number (HCC1569 [1]) was 92.1 and 91.5, the cell number (TDF [2]) was 98.1 and 96.7 and the H1.0 immunofluorescence intensity (TDF [3]) was 93.6 (inactive) and 99.1 (inactive). For the same compound, the H1.0 immunofluorescence intensity (HCC1569 [4]) was 84.2 (inactive) and 136 (inactive).

For O=C1NC(=O)C(=Cc2cccc(C(F)(F)F)c2)S1 [PIM1/2 Kinase Inhibitor V], the cell number (HCC1569 [1]) was 102, the cell number (TDF [2]) was 103 and the H1.0 immunofluorescence intensity (TDF [3]) was 102 (inactive). The H1.0 immunofluorescence intensity (HCC1569 [4]) was 108 (inactive).

For O=P(O)(O)C(O)(Cc1cccnc1)P(=O)(O)O [Risedronic acid], the cell number (HCC1569 [1]) was 110, the cell number (TDF [2]) was 103 and the H1.0 immunofluorescence intensity (TDF [3]) was 100 (inactive). For the same compound, the H1.0 immunofluorescence intensity (HCC1569 [4]) was 99.9 (inactive).

O=C1CCN(c2ccccc2)N1 [Phenidone] was tested, and the cell number (HCC1569 [1]) was 106, the cell number (TDF [2]) was 97.6 and the H1.0 immunofluorescence intensity (TDF [3]) was 92.2 (inactive). The H1.0 immunofluorescence intensity (HCC1569 [4]) was 98.8 (inactive).

In the case of CCN1CCN(c2cc3c(cc2F)c(=O)c(C(=O)O)cn3C2CC2)CC1 [Enrofloxacin], the cell number (HCC1569 [1]) is reported as 101, the cell number (TDF [2]) is reported as 106 and the H1.0 immunofluorescence intensity (TDF [3]) is reported as 96.4 (inactive). For the same compound, the H1.0 immunofluorescence intensity (HCC1569 [4]) was 110 (inactive).

For CS(=O)(=O)CCNCc1ccc(-c2ccc3ncnc(Nc4ccc(OCc5cccc(F)c5)c(Cl)c4)c3c2)o1 [Lapatinib], the cell number (HCC1569 [1]) was 59.8, the cell number (TDF [2]) was 57.6 and the H1.0 immunofluorescence intensity (TDF [3]) was 124 (active). For the same compound, the H1.0 immunofluorescence intensity (HCC1569 [4]) was 151 (active).

In the case of CC(C)(C)C(=O)C(Oc1ccc(Cl)cc1)n1ccnc1 (configuration not stated) [Climbazole], the cell number (HCC1569 [1]) is reported as 99.5, the cell number (TDF [2]) is reported as 98.7 and the H1.0 immunofluorescence intensity (TDF [3]) is reported as 92.2 (inactive). The H1.0 immunofluorescence intensity (HCC1569 [4]) was 99.3 (inactive).

With COc1cc(C=C(C#N)C(=O)c2ccc(O)c(O)c2)cc(I)c1O [I-OMe-Tyrphostin AG 538] the cell number (HCC1569 [1]) was 97.2, the cell number (TDF [2]) was 102 and the H1.0 immunofluorescence intensity (TDF [3]) was 102 (inactive). The H1.0 immunofluorescence intensity (HCC1569 [4]) was 106 (inactive).

With COC(=O)c1cc(OC)c2c(c1-c1c(CO)cc(OC)c3c1OCO3)OCO2 the cell number (HCC1569 [1]) was 104, the cell number (TDF [2]) was 99.8 and the H1.0 immunofluorescence intensity (TDF [3]) was 98.6 (inactive). For the same compound, the H1.0 immunofluorescence intensity (HCC1569 [4]) was 109 (inactive).

For CC(=O)OC1(C(C)=O)CCC2C3C=C(Cl)C4=CC(=O)C5CC5C4(C)C3CCC21C (configuration not stated) [Cyproterone Acetate], the cell number (HCC1569 [1]) was 107, the cell number (TDF [2]) was 93.8 and the H1.0 immunofluorescence intensity (TDF [3]) was 103 (inactive). For the same compound, the H1.0 immunofluorescence intensity (HCC1569 [4]) was 99.8 (inactive).

With O=C(NO)c1cccc(C(=O)NCCc2ccccc2)c1 [N1-hydroxy-N3-phenethylisophthalamide] the cell number (HCC1569 [1]) was 105, the cell number (TDF [2]) was 88 and the H1.0 immunofluorescence intensity (TDF [3]) was 90.4 (inactive). For the same compound, the H1.0 immunofluorescence intensity (HCC1569 [4]) was 101 (inactive).

For COc1c(O)c2c(=O)cc(OC)c3c4c(OC)cc(=O)c5c(O)c(OC)c6c(c(c1CC(C)(O)C6C(C)=O)c23)c54 (configuration not stated) [Hypocrellin A], the cell number (HCC1569 [1]) was 75.8, the cell number (TDF [2]) was 67.1 and the H1.0 immunofluorescence intensity (TDF [3]) was 97.2 (inactive). For the same compound, the H1.0 immunofluorescence intensity (HCC1569 [4]) was 108 (inactive).

With CC(C)NCC(O)COc1ccc(CCOCC2CC2)cc1.Cl (configuration not stated) [Betaxolol hydrochloride] the cell number (HCC1569 [1]) was 102, the cell number (TDF [2]) was 122 and the H1.0 immunofluorescence intensity (TDF [3]) was 95.4 (inactive). For the same compound, the H1.0 immunofluorescence intensity (HCC1569 [4]) was 89.4 (inactive).

With CCCCCCCCCCCCCCCC(=O)NCCO [Palmitylethanolamide] the cell number (HCC1569 [1]) was 99.8, the cell number (TDF [2]) was 104 and the H1.0 immunofluorescence intensity (TDF [3]) was 96.8 (inactive). The H1.0 immunofluorescence intensity (HCC1569 [4]) was 95.5 (inactive).

For CN(Cc1cnc2nc(N)nc(N)c2n1)c1ccc(C(=O)NC(CCC(=O)O)C(=O)O)cc1 (configuration not stated) [Methotrexate], the cell number (HCC1569 [1]) was 81.7, the cell number (TDF [2]) was 86.5 and the H1.0 immunofluorescence intensity (TDF [3]) was 92.8 (inactive). For the same compound, the H1.0 immunofluorescence intensity (HCC1569 [4]) was 87 (inactive).

With CC(=O)NC(CSCC=C(C)CCC=C(C)CCC=C(C)C)C(=O)O (configuration not stated) [Acetyl-farnesyl-cysteine] the cell number (HCC1569 [1]) was 100, the cell number (TDF [2]) was 104 and the H1.0 immunofluorescence intensity (TDF [3]) was 97.2 (inactive). The H1.0 immunofluorescence intensity (HCC1569 [4]) was 96.3 (inactive).

In the case of O=C(O)c1cc(=O)c2ccc(Cl)cc2[nH]1 [7-Chlorokynurenic acid], the cell number (HCC1569 [1]) is reported as 96.9, the cell number (TDF [2]) is reported as 105 and the H1.0 immunofluorescence intensity (TDF [3]) is reported as 92 (inactive). For the same compound, the H1.0 immunofluorescence intensity (HCC1569 [4]) was 91 (inactive).

For N#CC(=Cc1ccc(O)c(O)c1)C(=O)c1ccc(O)c(O)c1 [Tyrphostin AG 538], the cell number (HCC1569 [1]) was 80.4, the cell number (TDF [2]) was 97.3 and the H1.0 immunofluorescence intensity (TDF [3]) was 99.2 (inactive). For the same compound, the H1.0 immunofluorescence intensity (HCC1569 [4]) was 190 (active).

With CCCCCC=CCC=CC=CC=CC(SCC(N)C(=O)NCC(=O)O)C(O)CCCC(=O)O (configuration not stated) [Leukotriene D4] the cell number (HCC1569 [1]) was 106, the cell number (TDF [2]) was 99.8 and the H1.0 immunofluorescence intensity (TDF [3]) was 92.1 (inactive). The H1.0 immunofluorescence intensity (HCC1569 [4]) was 97.3 (inactive).

In the case of O=C1c2ccccc2-c2n[nH]c3cccc1c23, the cell number (HCC1569 [1]) is reported as 93.2, the cell number (TDF [2]) is reported as 107 and the H1.0 immunofluorescence intensity (TDF [3]) is reported as 92 (inactive). The H1.0 immunofluorescence intensity (HCC1569 [4]) was 138 (inactive).

For C[N+](C)(C)CCOC(N)=O.[Cl-] [Carbachol], the cell number (HCC1569 [1]) was 105, the cell number (TDF [2]) was 120 and the H1.0 immunofluorescence intensity (TDF [3]) was 100 (inactive). The H1.0 immunofluorescence intensity (HCC1569 [4]) was 96.9 (inactive).

For CC(=O)OCC1(O)CC23CCC4c5ccoc5CCC4(C)C2CCC1C3 (configuration not stated) [Cafestol acetate], the cell number (HCC1569 [1]) was 103, the cell number (TDF [2]) was 98.6 and the H1.0 immunofluorescence intensity (TDF [3]) was 97.6 (inactive). The H1.0 immunofluorescence intensity (HCC1569 [4]) was 98.4 (inactive).

For COc1cc2nc(N(C)CCCNC(=O)C3CCCO3)nc(N)c2cc1OC (configuration not stated) [Alfuzosin], the cell number (HCC1569 [1]) was 99.7, the cell number (TDF [2]) was 96.5 and the H1.0 immunofluorescence intensity (TDF [3]) was 97.7 (inactive). For the same compound, the H1.0 immunofluorescence intensity (HCC1569 [4]) was 102 (inactive).

Source: the supplement of paper PMC7156485
